# Laboratory results from PubChem BioAssay (Tox21).
# Inconclusive results are not listed. Where a call stands in place of a potency, no number is given. The source made the active and inactive calls. Unless noted, the call rests on the fitted dose curve; in most records, active means well fitted curve in the direction sought with a large enough effect in the repeat runs; inconclusive means weak or mixed curves; inactive means no such curve, though single readings can be large; an effect the other way counts as inactive or inconclusive.
# Assays:
# [1] = target: Retinoic acid receptor RXR-alpha (Homo sapiens) (UniProt P19793); assay: qHTS assay to identify small molecule agonists of the RXR signaling pathway (AID 1159527; calls by dose curve; further: nearly all actives have a fitted effect of over 35% in size)
# Outline: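 Agonist mode; 9-cis retinoic acid positive control. HEK 293T UAS-bla reporter cells, 2% charcoal-stripped FBS, 16 hr compound exposure at 37 C/5% CO2. LiveBLAzer B/G FRET substrate 2 hr RT; ex 405, em 460/530 nm.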
# [2] = qHTS assay to identify small molecule agonists of the RXR signaling pathway - cell viability counter screen (AID 1159529); further: series mostly up to about 77 µM; nearly all actives have a fitted effect of over 50% in size
# Outline: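 Luminescence from CellTiter-Glo (30 min, RT) measured viability in the same wells as the beta-lactamase reporter readout. Cells: GeneBLAzer RXR-alpha HEK 293T, 2% charcoal-stripped FBS. Compound exposure 16 hr, 37 C.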
# [3] = qHTS assay to identify small molecule antagonists of the retinoid acid receptor (RAR) signaling pathway - cell viability counter screen (AID 1159551); further: nearly all actives have a fitted effect of over 35% in size
# Outline: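 C3RL4 cells were seeded overnight at 37 C, then treated with compounds plus 1 uM (final) retinol for 6 h at 37 C. Viability was read as ATP by CellTiter-Glo luminescence after 30 min at room temperature.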
# [4] = qHTS assay to identify small molecule antagonists of the retinoic acid receptor (RAR) signaling pathway (AID 1159552; further: nearly all actives have a fitted effect of over 50% in size)
# Outline: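 Luminescence from a RARE luciferase reporter in C3RL4 cells served as read-out. Cells received compounds together with 1 uM final retinol and incubated 6 hr at 37 C before detection reagent was added for 30 min at room temperature.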
# [5] = qHTS assay to identify small molecule agonists of the retinoic acid receptor (RAR) signaling pathway (AID 1159553); further: potency means the concentration at half of the fitted maximal effect
# Outline: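 C3RL4 cells carrying a RARE luciferase reporter were plated overnight at 37 C, then exposed to compounds in DMSO for 6 hr at 37 C and 5% CO2. Luminescence was read 30 min after luciferase reagent addition at room temperature.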
# [6] = qHTS assay to identify small molecule antagonists of the estrogen related receptor (ERR) signaling pathway from Tox21 library - cell viability counter screen (AID 1224834); further: nearly all actives have a fitted effect of over 30% in size
# Outline: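 ERR reporter cells were plated 6 h before compound addition, then exposed to test compounds in DMSO for 17.5 h at 37 C. Viability was read as CellTiter-Fluor fluorescence after a 30-minute incubation at 37 C.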
# [7] = qHTS assay to identify small molecule agonists of the constitutive androstane receptor (CAR) signaling pathway - cell viability counter screen (AID 1224836); further: series mostly up to about 92 µM; nearly all actives have a fitted effect of over 45% in size
# Outline: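 Viability read-out: CellTiter-Fluor fluorescence after 23 h compound exposure at 37 C/5% CO2 in double-stable HepG2-CYP2B6-hCAR cells, with PK11195 present at 0.75 uM final; compounds tested in 15-point titration.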
# [8] = qHTS assay to identify small molecule antagonists of the constitutive androstane receptor (CAR) signaling pathway - cell viability counter screen (AID 1224837); further: series mostly up to about 92 µM; nearly all actives have a fitted effect of over 45% in size
# Outline: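 HepG2 cells stably expressing hCAR and a CYP2B6-2.2kb reporter were plated and pre-incubated 4 hr at 37 C/5% CO2, then given compounds at 15 concentrations plus 50 nM CITCO (final). After 23 hr, viability was read by CellTiter-Fluor fluorescence.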
# [9] = target: Nuclear receptor subfamily 1 group I member 3 (Homo sapiens) (UniProt Q14994); assay: qHTS assay to identify small molecule antagonists of the constitutive androstane receptor (CAR) signaling pathway (AID 1224838); further: nearly all actives have a fitted effect of over 40% in size
# Outline: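 HepG2 cells stably co-transfected with hCAR and a CYP2B6-2.2kb luciferase reporter were seeded 4 h before compound addition at 15 concentrations. Cells were stimulated with 50 nM CITCO (final) for 24 h at 37 C; luciferase luminescence was then read.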
# [10] = target: Nuclear receptor subfamily 1 group I member 3 (Homo sapiens) (UniProt Q14994); assay: qHTS assay to identify small molecule agonists of the constitutive androstane receptor (CAR) signaling pathway (AID 1224839); further: nearly all actives have a fitted effect of over 15% in size; further: potency means the concentration at half of the fitted maximal effect
# Outline: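 Luminescence read-out (ONE-Glo, 30 min, room temperature) from double-stable HepG2-CYP2B6-hCAR cells exposed 24 h to 15-point compound series in presence of 0.75 uM PK11195 final.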
# [11] = qHTS assay to identify small molecule antagonists of the estrogen related receptor signaling pathway with the pleiotropic PPARgamma coactivator (PGC) from Tox21 10K library - cell viability counter screen (AID 1224840; active means well fitted cell-killing curve with a large enough effect in the repeat runs, not every such curve was filed as active; further: nearly all actives have a fitted effect of over 40% in size)
# Outline: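 PGC/ERR cells were seeded at 2,000 cells/well and left 6 hours at 37 C/5% CO2 before pin-tool addition of compounds in DMSO. After 17.5 hours at 37 C, CellTiter-Fluor was added and fluorescence read 30 minutes later.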
# [12] = qHTS assay to identify small molecule antagonists of the estrogen related receptor signaling pathway with the pleiotropic PPARgamma coactivator (PGC) from Tox21 10K library (AID 1224841; call rule not given here; further: series mostly up to about 92 µM; actives are mostly falling curves and most rising ones were filed inactive; nearly all actives have a fitted effect of over 50% in size)
# Outline: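 PGC/ERR reporter cells were seeded at 2,000 cells/well and held 6 hours at 37 C/5% CO2 before pin-tool addition of compounds in DMSO. After 18 hours at 37 C, One-Glo was added and luminescence read after 30 minutes at room temperature.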
# [13] = qHTS assay to identify small molecule agonists of the estrogen related receptor signaling pathway with the pleiotropic PPARgamma coactivator (PGC) from Tox21 10K library (AID 1224842); further: nearly all actives have a fitted effect of over 15% in size
# Outline: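 PGC/ERR reporter cells (NTP line) were seeded 2,000 per well, rested 6 h at 37 C/5% CO2, then pin-dosed with compounds in DMSO for 18 h at 37 C; luciferase read by One-Glo luminescence after 30 min at room temperature.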
# [14] = target: Luciferin 4-monooxygenase (Photinus pyralis) (UniProt P08659); assay: qHTS assay to identify small molecule inhibitors of firefly luciferase (AID 1224835); further: nearly all actives have a fitted effect of over 25% in size; further: potency means the concentration at half of the fitted maximal effect
# Outline: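 Quantitative HTS format; KM concentrations of both substrates. Purified P. pyralis FLuc activity quantified from luminescence images.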
# [15] = qHTS assay to identify small molecule antagonists of the estrogen related receptor (ERR) signaling pathway - cell viability counter screen (AID 1224818);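 further: series mostly up to about 46 µM; viability measured after 17.5 h of compound exposure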
# Outline: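 ERR reporter cells plated 6 h at 37 C/5% CO2, then compounds in DMSO pin-transferred and incubated 17.5 h at 37 C. Viability read as CellTiter-Fluor fluorescence after 30 min at 37 C.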
# [16] = qHTS assay to identify small molecule antagonists of the estrogen related receptor (ERR) signaling pathway (AID 1224819;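 further: luminescence from an ERR-driven luciferase reporter measured with One-Glo reagent; series mostly up to about 46 µM; nearly all actives have a fitted effect of over 50% in size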)
# Outline: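 ERR reporter cells were plated at 2,000 cells/well and left 6 h at 37 C/5% CO2 before pin-tool transfer of compounds in DMSO. After 18 h at 37 C, One-Glo was added and luminescence was read 30 min later at room temperature.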
# [17] = qHTS assay to identify small molecule agonists of the estrogen related receptor (ERR) signaling pathway (AID 1224820)
# Outline: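 Cells: ERR line from NTP, 2,000/well. Pre-incubation 6 h, 37 C/5% CO2. Compound (DMSO) pin transfer, 18 h 37 C. One-Glo, 30 min RT, luminescence.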
# [18] = system: estrogen-related receptor alpha (ERRalpha) with PGC-1alpha coactivator, human; assay: qHTS assay to identify small molecule antagonists of the estrogen related receptor signaling pathway with the pleiotropic PPARgamma coactivator (PGC) (AID 1224821; calls by dose curve)
# Outline: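 Luminescent read-out (One-Glo, 30 min at room temperature) following 18 h treatment of PGC/ERR cells at 37 C with compounds delivered in DMSO. Cells had settled 6 h at 37 C/5% CO2 before dosing.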
# [19] = qHTS assay to identify small molecule antagonists of the estrogen related receptor signaling pathway with the pleiotropic PPARgamma coactivator (PGC) cell viability counter screen (AID 1224822; further: series mostly up to about 46 µM)
# Outline: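 PGC/ERR cells were seeded at 2,000 cells/well, rested 6 h at 37 C/5% CO2, then given compounds in DMSO by pin tool and incubated 17.5 h at 37 C. Viability came from CellTiter-Fluor fluorescence after 30 min.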
# [20] = qHTS assay to identify small molecule agonists of the estrogen related receptor signaling pathway with the pleiotropic PPARgamma coactivator (PGC) (AID 1224823)
# Outline: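 Steps: plate PGC/ERR cells at 2,000 cells/well; incubate 6 h, 37 C/5% CO2; pin-transfer compounds (DMSO); incubate 18 h, 37 C; add One-Glo; 30 min RT; read luminescence.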
# Retinoic acid receptor RXR-alpha (Homo sapiens), sequence (P19793 whole entry, looked up): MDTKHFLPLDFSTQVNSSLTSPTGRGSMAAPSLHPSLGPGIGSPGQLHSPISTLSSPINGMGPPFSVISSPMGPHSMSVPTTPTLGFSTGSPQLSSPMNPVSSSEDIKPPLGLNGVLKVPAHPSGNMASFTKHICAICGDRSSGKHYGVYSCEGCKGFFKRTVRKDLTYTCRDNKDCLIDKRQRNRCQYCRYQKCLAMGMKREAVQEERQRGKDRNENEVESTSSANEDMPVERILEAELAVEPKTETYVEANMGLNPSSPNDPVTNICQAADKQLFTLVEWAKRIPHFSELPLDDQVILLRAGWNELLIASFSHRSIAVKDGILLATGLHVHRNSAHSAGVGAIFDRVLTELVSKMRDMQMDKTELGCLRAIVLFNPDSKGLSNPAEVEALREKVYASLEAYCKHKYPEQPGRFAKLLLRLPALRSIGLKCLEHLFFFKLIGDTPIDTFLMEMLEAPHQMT
# Nuclear receptor subfamily 1 group I member 3 (Homo sapiens), sequence (Q14994 whole entry, looked up): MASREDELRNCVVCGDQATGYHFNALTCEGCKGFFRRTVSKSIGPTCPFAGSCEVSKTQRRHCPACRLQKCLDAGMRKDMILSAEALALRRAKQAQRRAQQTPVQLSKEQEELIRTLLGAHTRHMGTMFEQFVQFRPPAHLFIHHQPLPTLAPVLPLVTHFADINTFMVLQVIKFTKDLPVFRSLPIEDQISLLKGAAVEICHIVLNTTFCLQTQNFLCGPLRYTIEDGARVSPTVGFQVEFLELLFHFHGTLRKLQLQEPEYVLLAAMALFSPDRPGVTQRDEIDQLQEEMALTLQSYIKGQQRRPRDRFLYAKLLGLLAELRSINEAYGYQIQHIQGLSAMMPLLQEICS
# Luciferin 4-monooxygenase (Photinus pyralis), sequence (P08659 whole entry, looked up): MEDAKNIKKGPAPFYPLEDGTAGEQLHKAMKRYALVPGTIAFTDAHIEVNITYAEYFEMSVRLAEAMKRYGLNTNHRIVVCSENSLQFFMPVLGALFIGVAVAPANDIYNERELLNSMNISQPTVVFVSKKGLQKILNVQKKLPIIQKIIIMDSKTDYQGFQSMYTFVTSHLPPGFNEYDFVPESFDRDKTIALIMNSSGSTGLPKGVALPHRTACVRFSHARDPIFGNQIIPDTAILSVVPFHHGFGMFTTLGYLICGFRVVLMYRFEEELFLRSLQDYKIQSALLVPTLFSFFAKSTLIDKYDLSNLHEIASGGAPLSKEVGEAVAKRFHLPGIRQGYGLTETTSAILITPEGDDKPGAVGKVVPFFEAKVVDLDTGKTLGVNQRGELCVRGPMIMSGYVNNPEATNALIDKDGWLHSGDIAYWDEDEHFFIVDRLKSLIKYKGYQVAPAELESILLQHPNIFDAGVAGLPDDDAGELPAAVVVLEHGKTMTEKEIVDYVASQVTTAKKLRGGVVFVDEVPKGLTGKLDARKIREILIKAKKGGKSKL
Structure (SMILES),Potency [1],Potency [2],Potency [3],Potency [4],Potency [5],Potency [6],Potency [7],Potency [8],Potency [9],Potency [10],Potency [11],Potency [12],Potency [13],Potency [14],outcome [15],outcome [16],outcome [17],Potency [18],Potency [19],outcome [20]
Sc1ccccc1Cl,inactive,inactive,inactive,inactive,inactive,inactive,inactive,inactive,inactive,inactive,inactive,inactive,inactive,,,,,,,
Cc1ccc(N)cc1C,inactive,inactive,inactive,inactive,69.1 µM (active),inactive,inactive,inactive,inactive,4.9 µM (active),inactive,inactive,,inactive,,,,,,
C/C=C/C=O,inactive,inactive,inactive,inactive,inactive,inactive,inactive,inactive,inactive,inactive,inactive,,,inactive,,,,,,
CCOC(=O)CBr,inactive,inactive,inactive,inactive,inactive,inactive,inactive,inactive,inactive,inactive,inactive,,,,,,,,,
COC(N)=O,inactive,inactive,inactive,inactive,inactive,inactive,,inactive,inactive,,inactive,,,inactive,,,,,,
Clc1cccc(SC2CCNCC2)n1,inactive,inactive,inactive,inactive,inactive,inactive,inactive,inactive,,,inactive,inactive,inactive,inactive,,,,,,
COC(=O)C(Cl)C(=O)OC,inactive,inactive,inactive,inactive,inactive,inactive,inactive,inactive,inactive,inactive,inactive,,,inactive,,,,,,
NC(=O)C(Cl)(Cl)Cl,inactive,inactive,inactive,inactive,inactive,inactive,inactive,inactive,inactive,,inactive,,,inactive,,,,,,
COP(=S)(OC)Oc1cc(Cl)c(I)cc1Cl,inactive,inactive,inactive,inactive,inactive,inactive,inactive,inactive,inactive,,inactive,,,79.6 µM (active),,,,,,
C=CCCl,inactive,inactive,inactive,inactive,inactive,inactive,inactive,inactive,inactive,inactive,inactive,,,inactive,,,,,,
c1ccc(C2CC2)c(OCC2=NCCN2)c1,inactive,inactive,inactive,inactive,inactive,,,inactive,,,inactive,inactive,,,inactive,inactive,inactive,inactive,inactive,inactive
